# PubChem BioAssay (NCI)
# The panel holds about 83,000 compounds, 20% with a hit somewhere; the sample as a whole holds those more often.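 Results are percent growth after 48 hours of single-concentration exposure. 100 means growth as in untreated cells, lower positive values show inhibition; negative values down to -100 show cell death.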 A number with no mark means an inactive call. Activity calls are given as the source filed them. Rule for the calls: active = growth percent below 10; inactive = the rest.
# Test system: HOP-62 NSCLC
# Test: NCI-60 one-dose screen, 48 h (100 = growth as untreated, 0 = no growth, -100 = all killed)
# Settings: 10 µM unless noted
row,SMILES,growth
1,O=C(COc1ccc(NC(=O)Nc2ccc(Cl)c(Cl)c2)cc1)N=Nc1c(O)[nH]c2ccccc12,-53.1% (active)
2,COc1ccc(-c2nnc3ccc(N/N=C/c4ccc(O)cc4)nn23)cc1,88.4%
3,CCCSc1nc(NCCc2c[nH]c3ccccc23)c(C#N)c(-c2ccccc2)n1,65.4%
4,CSc1ccc(C(=O)Nc2ccc3nnn(/C(C#N)=C/c4ccccn4)c3c2)cc1,-5.88% (active)
5,CC(=O)OC[C@@]1(C)C2CC[C@]3(C)C(CC=C4C5CC(C)(C)CC[C@]5(C(=O)Nc5cccc(C)c5)CC[C@]43C)[C@@]2(C)C[C@@H](OC(C)=O)[C@@H]1OC(C)=O (stereo partly drawn),40.4%
6,CN(C)c1ccnc(CNCCSC2(c3ccccc3)c3ccccc3C=Cc3ccccc32)c1,9.26% (active)
7,Cn1cc(-c2nnc(N)nc2-c2c[nH]c3ccc(F)cc23)c2cccnc21,49.2%
8,Clc1cccc(-c2ccc(OCCCN3CCN(c4ccncc4)CC3)cc2)c1,-49.1% (active)
9,Cc1ccccc1[C@H]1C(C(=O)c2ccc(Cl)cc2)C2(N[C@@H]1c1ccccc1)C(=O)Nc1ccc(Br)cc12 (stereo partly drawn),31.6%
10,CN(C)c1ccnc(CNCCSC2(c3ccc(C(F)(F)F)cc3)c3ccccc3C=Cc3ccccc32)c1,17.2%
11,O=C(c1ccc(OCCN2CCOCC2)cc1)C1[C@H](c2ccc(Cl)cc2)[C@@H](c2ccccc2)NC12C(=O)Nc1ccc(Cl)cc12 (stereo partly drawn),67.7%
12,COc1cc(CNC(=O)/C=C/c2ccc3c(c2)OCO3)ccc1OCc1cn(-c2ccc([N+](=O)[O-])cc2)nn1,77.8%
13,CC(=O)Nc1ccc(-c2nc3cc(-c4ccc(O)cc4)ccc3n2C)cc1,83.8%
14,Clc1cccc(Cl)c1/C=C/c1cc(/C=C/c2ccc(Br)cc2)c2ccccc2n1,94%
15,COc1cc(OC)cc(-c2cc3ccc(N(C)C)cc3c(=O)[nH]2)c1,53%
16,CNC(=O)c1cc(Oc2ccc3nc(NC(=O)Nc4cccc(OC(F)(F)F)c4)sc3c2)ccn1,-71.7% (active)
17,N#Cc1c(-c2ccc(Br)cc2)nc2n[nH]c(-c3ccc(Br)cc3)c2c1-c1ccc(F)cc1,87.9%
18,CCN1CCN(Cc2ccc(C(=O)Nc3cccc(C#Cc4cccc5[nH]nc(N)c45)c3)cc2C(F)(F)F)CC1,-66.1% (active)
19,O=c1[nH]n(C(=S)N/N=C/c2ccccc2Cl)c(=O)c2ccccc12,-2.31% (active)

row,SMILES,growth
1,CC1(C)CC[C@]2(C(=O)Nc3ccccc3)CC[C@]3(C)C(=CCC4[C@@]5(C)C[C@@H](O)[C@H](O)[C@@](C)(CO)C5CC[C@]43C)C2C1 (stereo partly drawn),75.3%
2,Nc1nnc(-c2c[nH]c3ncc(Br)cc23)c(-c2c[nH]c3ccc(F)cc23)n1,46.6%
3,COc1ccc(C(=O)/C=C/c2ccccc2Br)cc1S(N)(=O)=O,-18.7% (active)
4,CSc1ccccc1NC(=O)c1ccc2nn(/C(C#N)=C/c3ccccn3)nc2c1,0.554% (active)
5,O=C(N=Nc1c(O)[nH]c2ccc(Cl)cc12)c1ccc2nc(-c3ccccc3)[nH]c2c1,81.3%
6,CC(=O)Oc1ccccc1C(=O)[Se]C(=NC1CCCCC1)NC1CCCCC1,-87% (active)
7,CSc1ccc(NC(=O)c2ccc3nnn(/C(C#N)=C/c4ccccn4)c3c2)cc1,-58.1% (active)
8,COc1ccc(C(=O)/C=C/c2cccnc2)cc1S(N)(=O)=O,27.5%
9,Cc1ccc([C@H]2C(C(=O)c3ccc(Cl)cc3)C3(N[C@@H]2c2ccccc2)C(=O)Nc2ccccc23)cc1 (stereo partly drawn),44%
10,CN(C)CCCNC(=O)c1cc(NC(=O)c2cc(NC(=O)c3ccc(C#Cc4ccccc4)cc3)cn2C)cn1C,8.16% (active)
11,COc1ccc(C(=O)/C=C/c2cccc3ccccc23)cc1S(N)(=O)=O,18.2%
12,COc1ccc(NC(=O)c2sc3nc(C(C)C)ccc3c2N)cc1,93.2%
13,COc1ccc([C@H](C)Nc2nc(Cl)nc3ccccc23)cc1,43.6%
14,COc1cc2oc(-c3cccc(NC(=O)[C@H](Cc4ccccc4)NC(=O)OC(C)(C)C)c3)cc(=O)c2c(OC)c1OC,49%
15,Cc1ccc(C(=O)CSc2nc3ccc(F)cc3c(=O)n2-c2ccc(Cl)cc2)cc1,-17.1% (active)
16,CC(C)Sc1nc(NCCc2c[nH]c3ccccc23)c(C#N)c(-c2ccc(F)cc2)n1,51.9%
17,OCNc1ccc(-n2cnc3cc(-c4ccc(O)cc4)ccc32)cc1C(F)(F)F,34.9%
18,Cc1cc2nc3c4ccccc4n(CCNCCN(C)C)c3nc2cc1C,45.3%
19,COc1ccc2c(c1)C(=N/N=C(\C)c1ccc(OC)c(S(N)(=O)=O)c1)C(=O)N2,89.1%
